Out of some 53,000 sequences screened, about 3,700 (7%) were called active. The sample as a whole holds a higher share of actives than the screen did. Values without a mark were called inactive.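 The calls were made as follows: active = gene knockdowns whose robust z-score for IL-1 alpha signal is at least 2 or at most -2, so actives lie on both sides; inactive = the rest.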

The nature of this assay: Components of the Cytosolic LPS Sensing Pathway: Gene Identification via Genome-wide siRNA Screen.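 Also: robust z of the log signal after scaling to non-targeting control siRNA wells of the plate.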 The settings on record: RAW264.7 macrophages, IL-1a HTRF, actives lie on both sides, screened at 100 nM (by protocol), cells primed 5 h with Pam3CSK4 first. The method, boiled down: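 Supernatant IL-1a by HTRF from RAW264.7 cells primed with Pam3CSK4 (5 hours) and transfected with LipidA (24 hour) after 48h siRNA knockdown at 100 nM; cell viability checked with CellTiter-Glo.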
For the sequence GGUCCAGGUCUGAAUCUAGTT against Tra2b, the z-score is 2.48 (active).

Consider CCUAAGAGAUAAGAGCACCTT against Ppa2, for which the z-score is 0.381.

As to CGACACCUAAGUUCAGCACTT against Mief2, the z-score is -1.91.

Take GGACCUUGAGAAAGUAGUCTT against Ms4a10: the z-score is 0.651.

On to GCUAUGUCAACAGUAACAUTT against Mmel1, for which the z-score is -0.683.

On to GAGUUCGAUGUUCAGGAGCTT against Ndrg1, for which the z-score is -0.354.

With AUGGAAAAAGUGCACAAUCTT against Olfr1061, the z-score was 2.34 (active).

GCUUUUGAAUGUGUGGACUTT against Ugt2b37: the z-score is -0.938.

Take GGUUUGUGUCUAAGGAAUUTT against Klhdc7a: the z-score was -0.203.

On to GGACCUGAGUUAGGAGAAUTT against Zfp105, for which the z-score is -2.06 (active).

As for GGUUUUUGAUGAUUGCUUUTT against Slc49a4, the z-score is 0.221.

Take GGCAAGAUCCACAAUGAUGTT against Lgals2: the z-score was -0.996.

As for GGUCAAAGAUGCUAUAAAATT against Olfr993, the z-score was -0.843.

Turning to GGAUGUUAUUCAGUUUUCATT against BC051019, the z-score was 2.37 (active).

As to CCUGAUAAGCAAAUACGGCTT against Rep15, the z-score is -0.893.

Take CGAGAUGGGAGAUUGAAAUTT against Ms4a8a: the z-score is 0.47.

Consider GGACGACAGGAACUGGCAATT against Fbxo9, for which the z-score was 0.615.

On to GGACUUCACCAUCCACGAATT against Pgap2, for which the z-score was 0.622.

For the sequence CCCGGUUAGCCUUUGAUUGTT against Lamc3, the z-score is 0.576.

GGAGUAGCUGAAUCUGAAGTT against Atp5e: the z-score is 1.57.

Regarding GGUGUAAGAGCUUUGGCCUTT against Gm5420, the z-score is 2.35 (active).

As to GGUAAAUGUGAAUGUAAGGTT against Ntn4, the z-score was 0.73.

With GGUGCUGAAGAAGCACCAUTT against Stat5a, the z-score is 0.271.

Take GCUGAAUGGAAGGAAGUUGTT against Wdr83os: the z-score is -1.32.

For the sequence GGUUGAUAAAGGAGCCAUCTT against Mcts1, the z-score was 1.02.

Take GCAAGUGAGUUAGCAGUCATT against Atp2c1: the z-score was -2.23 (active).

In the case of GCAACCUGCAGGCAGUAACTT against Nolc1, the z-score is 0.207.

As for GCCAUAUAAUUUGACAGAGTT against Tarm1, the z-score was -0.0405.

With GCGAGUGUAUGCUUGAGAATT against Hspa12b, the z-score is 1.01.

Regarding GGCAAAAUCUAUUGUCUUCTT against Ran, the z-score is -2.2 (active).

Turning to GCUGUUCCUCUUUCUUUCUTT against Olfr522, the z-score is 0.315.

For the sequence GGUACCAUUCGUUCAAACCTT against 3830406C13Rik, the z-score is 0.416.

Take GCAACACCAGAGUAUGUUATT against Cldn34b3: the z-score is 0.794.

As for GGAAAUAUAUGUCAUGUCATT against Nars, the z-score is 2.37 (active).

As for GCUCGAAGAAAGGCCCUGATT against B430306N03Rik, the z-score is -0.509.

For GGUCGAUGCAAAGAUGCUGTT against Smoc1, the z-score is 0.811.

Take GGUAGCUAAGAAGUUUAUUTT against Dck: the z-score is 1.55.

Consider GCCGUUCAUUUCAACCGUGTT against Wdr5, for which the z-score was -0.0339.

For the sequence GAAUAGAAGGGAAGAAAGUTT against Crb3, the z-score is -2.08 (active).

For GCUUGAUAGGGAACUUAAUTT against Olfr805, the z-score is -1.57.

Consider GGAUGAAUUCAUUGAAGAATT against Btk, for which the z-score is 0.321.

In the case of GCCAUACGAUCUGCAUUUCTT against Zbtb38, the z-score is -1.85.

For GGUGCAAUCAGGUAUUUCATT against Olfr917, the z-score was -2.26 (active).

On to GGUGAAGAAGAGUCUCAAATT against Mrnip, for which the z-score was 1.6.

On to GGUGGUUUACCAAACGGUGTT against Ces2g, for which the z-score was -0.00874.

For the sequence GGGCCUUAAUUUUCCUUUUTT against Podxl, the z-score is -0.107.

CCUGUACCUGCGUAUUCAATT against Grap: the z-score was -1.63.

Regarding GGUGCUCACGUUUUUCUUATT against B3galnt1, the z-score was 0.348.

Take CCUGCUGGGAUUUAUUCAATT against Pmvk: the z-score is 2.52 (active).

On to CGAGAAGGGUCAUAUGAGCTT against Rbp4, for which the z-score was -1.84.

For GGUAGAUCCUAUCCUGUCUTT against Foxo4, the z-score is -2.57 (active).

With GGUUCUGGCUGGAAUCUACTT against Gnl1, the z-score was -0.987.

With GGAUGAUGAAGUCAAAUUUTT against Slc26a5, the z-score was 0.0656.

For GGAGUGGCCAUUAAAUUUATT against Slc17a8, the z-score was 2.75 (active).

Turning to GGAUGAGCAGAAAUGUGUATT against Plekho2, the z-score is 0.931.

In the case of GCCGACUUUAAUGACUGCUTT against Cmtm4, the z-score was 1.71.

GCAAGAAACGGGAACUAUUTT against Mettl7b: the z-score is 1.25.

For GGCCUGCUACUUUUGAUGCTT against Olfr166, the z-score was 0.0524.

In the case of CGUGGUACACUGAAGACUUTT against Mmp1a, the z-score was 2.3 (active).

Consider GGCCCAGCAAAAAAAGAAGTT against Usp46, for which the z-score is -0.397.

As for GGAUGAGGACACCAUUGAUTT against Sumo3, the z-score is 0.723.

Regarding UCCGUUGGAGUAUCGAUGUTT against Trp53rka, the z-score was -1.25.

Regarding GGGACACUAGAAGUAGGGATT against Pramel4, the z-score is 0.299.

For the sequence GGGUGUAUUACCUCUCUCUTT against Pygl, the z-score was 2.12 (active).

Regarding GCCUGUUAAUAUGCUGUAATT against Gpr83, the z-score was -0.0705.

Regarding GGCCAUAGUCCUGUUCACCTT against Nr2f2, the z-score is 0.492.

For GGUAACCAAAACAAUUCUGTT against Cog8, the z-score is -0.00241.

In the case of “GGCAAAUAGUUUCUUCAAUTT against Npnt”, the z-score is -0.485.

With GGCUCAAAGGAGGGUAGAGTT against Lcn8, the z-score was 3.18 (active).

With GGUAGAUGAUAAUUUCACUTT against 4930595M18Rik, the z-score is -0.894.

Regarding GCAAAACCUAACUAUGUUUTT against Mterf3, the z-score is -0.879.

As for GGCUCUUUCAACGUAAAUUTT against Fan1, the z-score was -2.72 (active).

For the sequence GGAUCAAUUCUAGAAUCAGTT against Runx3, the z-score was 0.586.

On to GCACUCUGUUCAGCUAAAATT against Tafa3, for which the z-score was 2.16 (active).

With GGAUUCAUGAAAUAAGUCATT against Zfp426, the z-score was -0.603.

As for GCACAAUUUUAUAACUCGGTT against Lrrc49, the z-score is 0.457.

GGAGAAAAACUGAGCAGCCTT against Chst12: the z-score was -1.72.

GGACCUGCUCUUGGUCAUUTT against Fam118a: the z-score was 0.461.

As for GGAGGUUCAACAUGAAAAUTT against Lingo2, the z-score is -0.253.

With GGAAUUCCUUCACAUCUGGTT against Tc2n, the z-score was 0.4.

Consider GGCUACAUGAGAAGCACAGTT against Disc1, for which the z-score is 1.64.

Turning to GGAAGUUGAAAUGCUGUCGTT against Clcnka, the z-score is -2.24 (active).

With GCCGUAUCGAUUCUAUUUCTT against Slc6a17, the z-score is 1.09.

For the sequence CCACGCUACCUUCAAGAGATT against Clec14a, the z-score is 0.946.

Regarding GCAGACGACAAGUUCUACATT against Tbcb, the z-score is -0.666.

Consider GCCUUACUUCGGAGUGCUATT against Olfr606, for which the z-score was -4.78 (active).

On to GGUGUUUGUUUCUAACUUCTT against Glcci1, for which the z-score was -0.434.

As to GGUGAUGUCCUAUUUCAAATT against Erp27, the z-score is 0.302.

For the sequence GGUGUUUGAUAGGUAUCUUTT against Ptpa, the z-score is -1.12.

With GGGCUAGAGGAAAACGAAATT against Crot, the z-score was 1.64.

For CCGCUCACGUGAAAAAGUUTT against Tars2, the z-score is 0.327.

As for CGAAAUUGUGAUGAUGAACTT against Mast1, the z-score is -0.799.

Regarding “CCUUUCAGACCAGUUCAUUTT against Ppp1r17”, the z-score was 0.193.

Regarding GGUGUUUGCCUCAGAAAUCTT against Cdk17, the z-score was -0.676.

With CCGGUUUCAAAUUGCCACUTT against Psmb4, the z-score is -2.73 (active).

As to CCAAUUCCUGGGUGCACACTT against Olfr309, the z-score was -0.691.

As for CCGUUUACUUCGUCCAAGUTT against Crlf1, the z-score is -0.134.

With GGUUCAGUGCUUUGUGUUCTT against Il2rg, the z-score was -0.541.

With GGGCUAUCGGUUGACAAAUTT against Riok2, the z-score was 1.67.

For the sequence GGACCUUUUGUCUAUAAUGTT against Arl4c, the z-score was 0.759.

As for GGUAUCCAAGAAAACCUAUTT against Tnmd, the z-score is 0.475.

Regarding GGAGGAUGGUGCCAACAUUTT against Psmc3, the z-score was -2.02 (active).

As for GGAAUUAGAGACUGCGGAATT against Zfp821, the z-score was 0.422.

Consider GGAAGAGAAGUUGUCCAAATT against Creld1, for which the z-score is 0.477.

With GGACCAUAAGCACAUGAUUTT against Prl7c1, the z-score is 0.668.

GGCACAAGUUGACCAAUAUTT against Rtn1: the z-score is -0.263.

GGAGCAUUUUCCAGUUGAGTT against Mrps35: the z-score was 2.41 (active).

For CCUGCUCAGGACGACUUUUTT against Defa20, the z-score is -1.63.

The values above are taken from PubChem BioAssay AID1508600 (Functional Genomics Laboratory (NCATS/FGL), 2020).
